Experimental data reported in PubChem BioAssay (NCI).
This is part of a sample that, as a whole, favours compounds with a hit. Of some 83,000 tested, about 20% had one in any assay.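 Assay: single dose, 48 h. Readout: percent growth (0 = no net growth; negative = cell death). Active: <10.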 Calls of active or inactive are those of the source.

Tests used:
Assay in all cases: NCI-60 one-dose screen, 48 h (100 = growth as untreated, 0 = no growth, -100 = all killed)
Details in all cases: 10 µM unless noted
[1] = test system: NCI-H23 lung
[2] = test system: NCI-H226 lung
[3] = test system: NCI-H322M lung
[4] = test system: HOP-62 NSCLC
[5] = test system: NCI-H460 lung
[6] = test system: HOP-92 NSCLC
[7] = test system: NCI-H522 lung
[8] = test system: A549/ATCC NSCLC
[9] = test system: 786-0 renal
[10] = test system: COLO 205 colon
[11] = test system: DU-145 prostate
[12] = test system: K-562 leukemia
[13] = test system: MALME-3M melanoma
[14] = test system: MDA-MB-231 breast
[15] = test system: RXF 393 renal
[16] = test system: SF-268 CNS
[17] = test system: SF-295 CNS
[18] = test system: SF-539 CNS
[19] = test system: UACC-257 melanoma
[20] = test system: M14 melanoma

Measured: growth

Cn1ncc2c(=O)nc3c(-c4ccccc4)n[nH]n3c21
inactive: [1] 101% | [2] 91.9% | [3] 80.9% | [4] 95.5% | [5] 103% | [6] 116% | [7] 73.2% | [8] 101% | [9] 99.9% | [10] 119% | [11] 101% | [12] 119% | [13] 98.6% | [14] 102% | [15] 121% | [16] 101% | [17] 84.5% | [18] 96.2% | [19] 98.7% | [20] 104%

CCCOc1cc2ccccc2cc1C(=O)Nc1nc(NC)c2c(ccc3nccc32)[nH]1
active: [1] -64.8% | [2] -59.3% | [3] -65.9% | [4] -73.1% | [5] -78.3% | [6] -61.2% | [7] -74.5% | [8] -74.8% | [9] -72.9% | [10] -76.2% | [11] -82.8% | [12] -54.3% | [13] -80.7% | [14] -71.3% | [15] -71.7% | [16] -78% | [17] -66.6% | [18] -76.9% | [19] -75.4% | [20] -75.7%

Cn1cc(C(=O)c2nc(-c3c[nH]c4ccc(Br)cc34)no2)c2cc(F)ccc21
inactive: [1] 84.9% | [2] 81.5% | [3] 95.7% | [4] 103% | [5] 97% | [6] 85.4% | [7] 90.5% | [8] 104% | [9] 103% | [10] 98.3% | [11] 106% | [12] 102% | [13] 96.1% | [14] 89% | [15] 109% | [16] 99.2% | [17] 97.6% | [18] 99.1% | [19] 99.7% | [20] 100%

C#Cc1cccc(NC(=O)c2ccccc2NC(=O)C=C)c1
inactive: [1] 97.1% [8.25 µM] | [2] 97.6% [8.25 µM] | [3] 101% [8.25 µM] | [4] 92.9% [8.25 µM] | [5] 103% [8.25 µM] | [6] 92.8% [8.25 µM] | [7] 80.5% [8.25 µM] | [8] 98.1% [8.25 µM] | [9] 89.9% [8.25 µM] | [10] 109% [8.25 µM] | [11] 95.6% [8.25 µM] | [12] 98.8% [8.25 µM] | [13] 102% [8.25 µM] | [14] 102% [8.25 µM] | [15] 120% [8.25 µM] | [16] 95.6% [8.25 µM] | [17] 105% [8.25 µM] | [18] 92% [8.25 µM] | [19] 104% [8.25 µM] | [20] 103% [8.25 µM]

N#Cc1c(-c2ccc(Cl)cc2)nc(NN=Cc2ccco2)nc1N1CCOCC1
inactive: [1] 70.8% | [2] 70.8% | [3] 69.4% | [4] 66.4% | [5] 68.2% | [6] 40.6% | [7] 62.3% | [8] 78.9% | [9] 74% | [10] 75.2% | [11] 85.4% | [12] 104% | [13] 42.4% | [14] 74.5% | [15] 52.2% | [16] 74.5% | [17] 73.8% | [18] 75.3% | [19] 87.9% | [20] 71.4%

COc1ccc(S(=O)(=O)N2CCCCC2)cc1NC(=O)c1[nH]c(C)c2c1CCCCC2=O
active: [7] 7.18% | [15] 3.54%
inactive: [1] 26% | [2] 46.2% | [3] 31.8% | [4] 26% | [5] 34.8% | [6] 26.9% | [8] 28.2% | [9] 32.3% | [10] 22.9% | [11] 61.5% | [12] 22% | [13] 45.2% | [14] 29.1% | [16] 48.1% | [17] 23.9% | [18] 24.9% | [19] 32% | [20] 36%

CC[C@]1(O)C[C@@H]2CN(CCc3c([nH]c4ccccc34)[C@@](C(=O)OC)(c3cc4c(cc3OC)N(C)[C@H]3[C@@](O)(C(N)=O)[C@H](O)[C@]5(CC)[C@@H]6C[C@@H]6CN6CC[C@]43[C@@H]65)C2)C1
active: [5] 8.06% | [7] -32.3% | [10] -44.3% | [11] 4.49% | [14] 2.3% | [18] 7.92% | [20] 1.22%
inactive: [1] 32.7% | [2] 44.2% | [3] 55.4% | [4] 24.1% | [6] 19.3% | [8] 12.7% | [9] 18% | [12] 11.8% | [13] 85.5% | [15] 60.4% | [16] 30.8% | [17] 15.8% | [19] 53.6%
